tim23-1 inh: growth inhibitors of tim23-1 mutant yeast, primary screen, luminescence, uHTS; inhibition, % at 20 µM; S. cerevisiae tim23-1 growth, BacTiter-Glo luminescence, 24 h; 330,000 tested, 1.3% active;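 active means growth inhibition of the mutant yeast at or above 50%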;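 further: temperature-sensitive mutant grown at 25 °C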
SKKanGAS inh: S. pyogenes SKKanGAS growth inhibitors in kanamycin, primary screen, streptokinase expression inhibitor project, SKKanGAS strain, BacTiter-Glo luminescence; 6 h; inhibition, % at 7.5 µM; 300,000 tested, 1.3% active; AID 1662, 2009;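 active means mean replicate score, as percent of positive control median, at least 50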;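 further: strain carries kanamycin resistance gene driven by streptokinase promoter and grows in 40 µg/ml kanamycin; loss of luminescence reflects streptokinase promoter inhibition or plain growth inhibition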
TIM10 inh: growth inhibitors of isogenic TIM10 control yeast, primary screen, counter-screen for tim10-1 yeast inhibitor project, luminescence, uHTS | S. cerevisiae TIM10 strain growth, BacTiter-Glo luminescence, 24 h | inhibition, % at 10 µM | 330,000 tested, 1.4% active;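 active means inhibition of 40% or more at the single tested concentration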;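 further: wild-type TIM10 isogenic control strain grown at permissive 25 °C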
NALP3 yeast inh: NALP3 inflammasome inhibitors in reconstituted yeast, primary screen, luminescence, uHTS. Yeast reconstituted NLRP3/ASC/caspase-1, beta-gal luminescence, 24 h. inhibition, % at 10 µM. AID 2825, 2010. 330,000 tested, 0.39% active;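 active means inhibition of 50% or more; inactive means inhibition below 50%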
PfHsp90 set2: growth inhibition of PfHsp90-expressing yeast, primary screen, antimalarial PfHsp90 inhibitor project, S. cerevisiae, BacTiter-Glo luminescence, single point, set 2 | 310,000 tested, 0.32% active | inhibition, % at 9.4 µM | BacTiter-Glo ATP, 48 h; yeast lacking PDR1 and PDR3 efflux regulators;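 active means every replicate shows inhibition above about 80%, whatever the replicate mean, limit read from the data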
tim10-1 inh: growth inhibitors of tim10-1 mutant yeast, primary screen, luminescence, uHTS. AID 463190, 2010. 330,000 tested, 2.2% active. S. cerevisiae tim10-1 ts strain growth, BacTiter-Glo, 24 h. inhibition, % at 20 µM;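 active means inhibition of at least 40%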;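 further: mutant grown at 25 °C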
tim23-1 conf: tim23-1 mutant yeast growth inhibitors, confirmation, luminescence, single concentration. shares compounds with tim23-1 inh. S. cerevisiae tim23-1 growth, BacTiter-Glo luminescence, 24 h. inhibition, % at 20 µM. 4,400 tested, 83% active. AID 463218, 2010;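 active means inhibition above about 39% in either of two replicate wells at 20 µM, limit read from the data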;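 further: temperature-sensitive tim23-1 mutant grown at 25 °C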
Numbers stand for hits; – = inactive; · = no result shown. This is a sample that favours compounds with a hit; in the whole collection about 4.6% have one here.

SMILES	tim23-1 inh	SKKanGAS inh	TIM10 inh	NALP3 yeast inh	PfHsp90 set2	tim10-1 inh	tim23-1 conf
NC(=O)c1c(NC(=O)c2ccccc2F)sc2c1CCCC2	54	–	–	–	–	–	49
Cc1c(-n2c(SCC(N)=O)nc3ccccc3c2=O)c(=O)n(-c2ccccc2)n1C	–	–	–	–	–	–	·
CN(C)N1C(N)=C(C#N)C(c2ccc3c(c2)OCO3)C2=C1CC(C)(C)CC2=O (stereo not given)	–	–	–	–	–	–	·
Cc1cc(C(=O)N/N=C\c2cc(C(C)(C)C)ccc2O)n[nH]1	56	–	–	–	–	–	55
CCOC(=O)C1CCN(C(=O)Cc2c(C(=O)O)n(C)c3ccccc23)CC1	77.2	–	–	–	–	–	–
COC(=O)C1=C(C(=O)OC)C(c2cc(Br)ccc2O)c2sc(=O)[nH]c2S1 (stereo not given)	·	·	·	·	–	·	·
C=CCNc1nc2ccccc2nc1NS(=O)(=O)c1ccc(Br)cc1	50	–	–	–	–	–	54
O=C(OCc1ccccc1)c1ccccc1	–	–	–	–	–	–	·
Cn1c(C=O)c(C#Cc2ccccc2)c2ccccc21	58	·	–	–	–	–	63
O=C1c2ccccc2C(=O)c2c1ccc1c(=O)n(-c3ccccc3)[nH]c21	–	–	–	–	–	–	·
Oc1ccc(/C=N/Nc2cccc(Cl)n2)c(O)c1	56.0	–	–	–	–	–	44.0
CCc1ccccc1N(CC(=O)N1CCCCCC1)S(C)(=O)=O	–	–	–	–	–	–	·
Cc1noc(C)c1S(=O)(=O)Nc1ccccc1Oc1ccccc1	–	–	–	–	–	–	·
O=C(N/N=C/c1ccco1)c1cc(-c2ccccc2)nc2ccccc12	–	–	–	–	–	–	·
Cc1ccc(/C=C2\S/C(=N/S(=O)(=O)c3cccs3)NC2=O)cc1	–	–	–	–	–	–	·
CC(=O)NN1C(=O)/C(=C\c2ccc(O)cc2)SC1=S	–	–	–	–	–	–	·
O=C(O)COc1ccccc1/C=N/NC(=O)CSc1nc2ccccc2n1Cc1ccccc1Cl	–	–	–	–	–	–	·
COc1ccccc1C1CCN(C(=O)c2ccccc2)CC1	–	–	–	–	–	–	·
COc1ccccc1N1CCN(C(=O)c2ccc3nc[nH]c3c2)CC1	–	–	–	–	–	–	·
O=C(O)/C=C\C(=O)Nc1ccc(Oc2ccc(Br)cc2)cc1	53.1	–	–	–	–	–	–
CC(OC(=O)C1=COCCO1)C(=O)Nc1ncc(Cl)cc1Cl (stereo not given)	–	·	–	–	·	–	·
Cc1ccc(S(=O)(=O)NC(Cc2ccccc2)C(=O)O)cc1C (stereo not given)	–	–	–	–	–	–	·
O=C1C=C(c2ccc3c(c2)OCCO3)C[C@@H](c2ccc(F)cc2)C1	51.0	·	–	–	–	–	47.5
Cn1nnnc1Sc1ncnc2scc(-c3ccc(C(F)(F)F)cc3)c12	56	·	–	–	–	–	–
COc1ccc(C(=O)N/N=C\c2coc3ccccc3c2=O)cc1	51	–	–	–	–	–	43
SMILES	tim23-1 inh	SKKanGAS inh	TIM10 inh	NALP3 yeast inh	PfHsp90 set2	tim10-1 inh	tim23-1 conf
CCN(CC)S(=O)(=O)c1cccc(NC(=O)c2cncc(Br)c2)c1	–	–	–	–	–	–	·
Nc1ccc(/C=C/C(=O)c2cccs2)cc1	56	–	–	–	–	–	80
Oc1ccc2ccccc2c1C=Nc1ccccc1Br	53.3	–	–	–	–	–	50.9
Oc1ccc(Cl)cc1C1=NNC(c2ccc(Cl)cc2)C1 (stereo not given)	50	96	–	–	–	–	50
CCOC(=O)c1cnc(-n2nc(C)cc2C)nc1NC1CCCCC1	54	83	–	–	–	–	43
Cc1nc2c(c(=O)c3ccccc3n2C)c(=O)n1C1CCCCCC1	–	–	–	–	–	–	·
COc1ccc(/C(N)=N/OC(=O)c2ccco2)cc1	–	–	–	–	–	–	·
CCOC(=O)CNc1c(-c2ccc(OC)cc2)nc2ccc(Cl)cn12	53	–	–	–	–	–	48
c1ccc2c(c1)ncc1cccn12	–	–	–	–	–	–	·
CC1(c2ccccc2)CC(C)(C)N2C(=O)C(=O)c3cccc1c32 (stereo not given)	60.9	–	–	–	·	–	56.5
COc1ccc(CNC(=O)CCCC(=O)Nc2cccc(Br)c2)cc1	–	–	–	–	–	–	·
COCc1c(C(=O)Nc2cccc(S(=O)(=O)N3CCCCC3)c2)oc2ccccc12	–	·	–	–	·	–	·
CC(C)(CO)NCC(O)Cn1cc(C=O)c2ccccc21 (stereo not given)	–	–	–	–	–	–	·
Cn1c(C(=O)NN)cc2cc(OCc3ccccc3)ccc21	–	–	–	–	·	–	·
COc1ccc(NS(=O)(=O)c2ccc3c(c2)Cc2ccccc2-3)cn1	64	–	–	–	–	–	–
CCOC(=O)C1CCN(C(=O)COc2ccc3c(c2)OCO3)CC1	–	–	–	–	–	–	·
COc1ccc(/C=C2\Oc3cc(OCC(=O)N4CC(O)C[C@H]4C(=O)O)ccc3C2=O)cc1OC (stereo not given in full)	–	–	–	–	–	–	·
COc1ccc(-c2oc3ccccc3c2C#CC(C)(C)O)cc1	52.3	·	–	–	–	–	37.5
CC(C)(C)C(=O)c1sc(Nc2ccccc2)nc1N	53	–	–	–	–	–	41
CCOc1ccccc1C(=O)NC(C(=O)Nc1cccc(S(N)(=O)=O)c1)C(C)C (stereo not given)	–	–	–	–	–	–	·
COC(=O)N/N=C/c1ccc(-c2ccc(Cl)cc2Cl)o1	56	–	–	–	–	–	50
Cc1cs/c(=N\N=C2CCCCC2)n1Cc1ccco1	–	–	–	–	–	–	·
CCN(CC)c1ccc(/C=N/NC(=O)OC)c(O)c1	59	–	–	–	–	–	–
Nc1nnc(-c2cccc(F)c2)s1	–	–	–	–	–	–	·
CCC[C@@H](CN[C@@H](CNC)C(C)C)NCCCCc1ccccc1	–	–	–	–	–	–	·
CCC(C)(C)C1CCc2[nH]nc(C(=O)NCC3CC3)c2C1 (stereo not given)	55.9	·	–	–	–	–	64.0
COC(=O)c1ccccc1NC(=O)C1CCCN(S(=O)(=O)c2ccc(F)cc2)C1 (stereo not given)	–	–	–	–	–	–	·
COc1ccccc1C(=O)NC(=S)Nc1cccc2cc(O)ccc12	53.5	–	–	–	–	–	46.0
C(=C\c1ccccn1)/c1ccccn1	–	–	–	–	–	–	·

Screens from PubChem BioAssay.
